Data: the supplement of paper PMC12636033
± gives the standard deviation of the averaged measurements. Over roughly 33,000 sequences, “E-score (rank enrichment, -0.5 to 0.5)” has its median near -0.0075; the highest 2% begin near 0.23. The sample as a whole holds a higher share of the highest values than the screen did.

System: WT Max(13-93) synthetic (M65Nle)
Assay: PBM 8-mer E-score (E-score (rank enrichment, -0.5 to 0.5)); higher = stronger preferential binding
Procedure: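 Protein binding microarray (universal PBM chip covering all 10-mers in fixed probe flanks) with chemically synthesized human Max(13-93) bHLH-LZ analogs (not full-length Max) bearing noncanonical residues (hArg, Tha, Aib, Nle at 65) and aromatic Cys staples. Read-out per 8-mer (and its reverse complement): E-score (rank-based enrichment, -0.5 to 0.5) and Z-score of median probe intensity.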

Sequence | PBM 8-mer E-score
AAAATACA | 0.0792 ± 0.0013
AAAGCATT | 0.14 ± 0.0086
GTTCAGCA | 0.0207 ± 0.087
CGAGCTCC | 0.00928 ± 0.0055
ATGTTCAC | -0.109 ± 0.027
ACCCCGCG | -0.0797 ± 0.15
GTTTCGTA | 0.0743 ± 0.067
CGGACCTA | -0.0947 ± 0.063
AAATGTTG | -0.0126 ± 0.086
ATGATTTA | 0.178 ± 0.027
CCTATACG | 0.0369 ± 0.014
ATACCACC | 0.121 ± 0.028
CAGCGTAG | 0.0168 ± 0.0028
GGGGGTCA | -0.172 ± 0.1
AGTATAAC | 0.0201 ± 0.0067
CGTTGCAA | -0.0452 ± 0.0072
AAAATCAG | 0.104 ± 0.15
CCGGCCAC | -0.164 ± 0.0042
AATGATAC | 0.2224 ± 0.00047
CGCTGTGA | -0.0883 ± 0.11
AATGACAC | 0.239 ± 0.013
CTTTTTCA | 0.144 ± 0.055

Sequence | PBM 8-mer E-score
ATCAACAA | 0.15 ± 0.12
TGGGCACA | 0.0612 ± 0.062
CTCAAAGC | -0.0195 ± 0.016
GACTGACA | -0.0306 ± 0.026
ATAATCAT | 0.285 ± 0.0003
CCGTGCAA | -0.0752 ± 0.025
ATCGTGTA | 0.0318 ± 0.041
CCATGTCC | -0.0654 ± 0.065
GTATTATA | 0.251 ± 0.046
CGCTGTCA | -0.225 ± 0.066
ACATGATA | 0.269 ± 0.038
GCATGACA | 0.2006 ± 0.0015
AGTAGTTC | -0.116 ± 0.027
CATGCACG | 0.186 ± 0.11
GGTATACA | 0.0958 ± 0.069
GCGCTACA | -0.115 ± 0.006
GCATGCAC | 0.277 ± 0.0097
TATTGGCA | 0.243 ± 0.034
ATACAAAA | 0.265 ± 0.02
CATAACAA | 0.251 ± 0.042
CACGTAAA | 0.13 ± 0.054
AGACCTCA | -0.0265 ± 0.028

Sequence | PBM 8-mer E-score
AATACCAA | 0.0858 ± 0.08
GGCGGATA | -0.183 ± 0.13
AACCTCAT | 0.156 ± 0.065
AAATGCGT | 0.0113 ± 0.099
ATACTATA | 0.22 ± 0.019
ACAGTCCG | -0.0248 ± 0.0053
ATTTATTA | 0.152 ± 0.031
AATAACAA | 0.264 ± 0.018
CAAATGTG | 0.152 ± 0.026
ACGATATG | 0.0765 ± 0.093
ACCACGCA | 0.104 ± 0.042
GTTGATTA | 0.2352 ± 0.0022
ATTCTAAG | 0.0595 ± 0.006
ATAATTAT | 0.239 ± 0.0049
GTTGTAGA | -0.101 ± 0.093
GAAAGCCA | -0.0183 ± 0.048
CCGTGACC | -0.23 ± 0.064
TAGATTAA | 0.154 ± 0.027
GCATTACA | 0.133 ± 0.049
GCTCTGAC | -0.2596 ± 0.00028
AATAATAC | 0.211 ± 0.029
AACCATTA | 0.318 ± 0.052

Sequence | PBM 8-mer E-score
AGACAGCG | -0.103 ± 0.063
ATATACAG | 0.234 ± 0.0072
TATGTTGA | 0.233 ± 0.0055
GGATGCCC | -0.0856 ± 0.021
AAAATCAA | 0.0163 ± 0.098
AATCGGAG | -0.0774 ± 0.087
CGTGGCGA | 0.015 ± 0.0011
GCATGCGC | 0.251 ± 0.056
ATCAATTA | 0.225 ± 0.04
GGCAGACC | -0.189 ± 0.022
CACCTGGC | 0.0136 ± 0.041
CCGTGGTA | -0.0399 ± 0.0038
GCATGTAC | 0.197 ± 0.093
GAGATACA | 0.0679 ± 0.025
GTATGAAA | 0.222 ± 0.033
AGCCCGTC | -0.151 ± 0.071
ATCGGTTG | -0.0382 ± 0.099
GATAATCA | 0.253 ± 0.14
GCGCTCAC | -0.00351 ± 0.038
AGCATTTA | -0.11 ± 0.038
